Results filed as inconclusive are left out. Active and inactive are the calls of the source. Calls come from the whole dose curve; as a rule, active = well fitted curve in the direction sought with a large enough effect; inconclusive = small, poorly fitted or top-dose-only effect, or another doubt; inactive = no such curve, though single readings can be large; an effect the other way counts as inactive or inconclusive.
How the values were obtained:
[1] = Quantitative High-Throughput drug screen in 47 multiple myeloma cell lines against the NCATS MIPE library collection: MOLP8_DSMZ cell viability assay (AID 1918977); conditions: MOLP8 myeloma viability, CellTiter-Glo ATP luminescence, 48 h; series mostly up to 45.8 µM; note: nearly all actives have a fitted effect of over 45% in size
Summary of the method: (§1)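 Viability after 48 h drug exposure was measured as ATP-dependent luminescence. Cells, 500 per well, sat at 37 °C under 5% CO2; DMSO wells set 100%, media-only wells 0%.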

[2] = Quantitative High-Throughput drug screen in 47 multiple myeloma cell lines against the NCATS MIPE library collection: NCIH929_DSMZ cell viability assay (AID 1918978); conditions: NCI-H929 myeloma viability, CellTiter-Glo ATP, 48 h; series mostly up to 45.8 µM; note: nearly all actives have a fitted effect of over 35% in size
Summary of the method: as §1

[3] = Quantitative High-Throughput drug screen in 47 multiple myeloma cell lines against the NCATS MIPE library collection: OCIMY1_PLB cell viability assay (AID 1918979); conditions: OCI-MY1 myeloma viability, CellTiter-Glo ATP, 48 h; series mostly up to 45.8 µM; note: nearly all actives have a fitted effect of over 35% in size
Summary of the method: as §1

[4] = Quantitative High-Throughput drug screen in 47 multiple myeloma cell lines against the NCATS MIPE library collection: MM1S_ATCC cell viability assay (AID 1918980); conditions: MM1S myeloma viability, CellTiter-Glo ATP luminescence, 48 h; series mostly up to 45.8 µM; note: nearly all actives have a fitted effect of over 45% in size
Summary of the method: as §1

[5] = Quantitative High-Throughput drug screen in 47 multiple myeloma cell lines against the NCATS MIPE library collection: MM1R_ATCC cell viability assay (AID 1918981); conditions: MM1R multiple myeloma cells, CellTiter-Glo viability, 48 h; series mostly up to 45.8 µM; note: nearly all actives have a fitted effect of over 35% in size
Summary of the method: as §1

[6] = Quantitative High-Throughput drug screen in 47 multiple myeloma cell lines against the NCATS MIPE library collection: LP1_DSMZ cell viability assay (AID 1918982); conditions: LP1 myeloma viability, CellTiter-Glo ATP luminescence, 48 h; series mostly up to 45.8 µM; note: nearly all actives have a fitted effect of over 35% in size
Summary of the method: as §1

[7] = Quantitative High-Throughput drug screen in 47 multiple myeloma cell lines against the NCATS MIPE library collection: KMS28PE_JCRB cell viability assay (AID 1918983); conditions: KMS28PE multiple myeloma viability, CellTiter-Glo ATP, 48 h; series mostly up to 45.8 µM; note: nearly all actives have a fitted effect of over 35% in size
Summary of the method: as §1

[8] = Quantitative High-Throughput drug screen in 47 multiple myeloma cell lines against the NCATS MIPE library collection: KMS34_JCRB cell viability assay (AID 1918985); conditions: KMS34 myeloma viability, CellTiter-Glo ATP luminescence, 48 h; series mostly up to 45.8 µM; note: nearly all actives have a fitted effect of over 40% in size
Summary of the method: as §1

[9] = Quantitative High-Throughput drug screen in 47 multiple myeloma cell lines against the NCATS MIPE library collection: L363_DSMZ cell viability assay (AID 1918984); conditions: L363 myeloma viability, CellTiter-Glo ATP luminescence, 48 h; series mostly up to 45.8 µM; note: nearly all actives have a fitted effect of over 40% in size
Summary of the method: as §1

[10] = Quantitative High-Throughput drug screen in 47 multiple myeloma cell lines against the NCATS MIPE library collection: OCIMY7_PLB cell viability assay (AID 1918987); conditions: OCI-MY7 myeloma viability, CellTiter-Glo ATP, 48 h; series mostly up to 45.8 µM; note: nearly all actives have a fitted effect of over 65% in size
Summary of the method: as §1

Measured: Potency
Potency is the fitted concentration of half-maximal effect.

CCN1CCN(C(=O)Cc2ccc(Nc3ncc(F)c(Nc4ccc(C(=O)Nc5ccccc5Cl)cc4)n3)cc2)CC1
active: [1] 7430 nM | [2] 2640 nM | [3] 7430 nM | [4] 5900 nM | [5] 5900 nM | [6] 8330 nM | [7] 14800 nM

CCOC(=O)Nc1ccc(NCc2ccc(F)cc2)cc1N
active: [2] 14800 nM | [4] 18700 nM
not listed: [9] | [10]
inactive: all other assays above

O=c1[nH]c2ccc(Cl)cc2c(N[C@@H]2CN3CCC2CC3)c1-c1nc2ccccc2[nH]1
active: [1] 743 nM | [2] 148 nM | [3] 4690 nM | [4] 74.3 nM | [5] 83.3 nM | [6] 3320 nM | [7] 2350 nM | [8] 74.3 nM

C#C[C@]1(O)C=C[C@@H]2[C@@H]3CCC4=CC(=O)CC[C@@H]4[C@H]3CC[C@@]21CC
not listed: [5] | [9] | [10]
inactive: all other assays above

COCC1(CO)C(=O)C2CCN1CC2 (stereo unspecified)
active: [1] 590 nM | [2] 833 nM | [3] 2090 nM | [4] 264 nM | [5] 469 nM | [6] 2640 nM | [7] 18700 nM | [9] 3320 nM | [10] 469 nM

C[C@@H]1O[C@@H](O[C@@H]2C=C3CC[C@@H]4[C@@H](CC[C@]5(C)[C@H](c6ccc(=O)oc6)CC[C@@]45O)[C@@]3(C)CC2)[C@H](O)[C@H](O)[C@H]1O
active: [1] 29.6 nM | [2] 46.9 nM | [3] 16.6 nM | [4] 29.6 nM | [5] 26.4 nM | [6] 6.6 nM | [7] 16.6 nM

COc1ccc2c(c[n+](C)c3c4cc5c(cc4ccc23)OCO5)c1OC
active: [1] 3320 nM | [2] 7430 nM | [3] 7430 nM | [4] 4690 nM | [5] 2350 nM | [6] 14800 nM | [7] 4690 nM | [8] 4180 nM | [10] 2960 nM

O=S(=O)(F)Cc1ccccc1
active: [4] 41.8 nM
not listed: [8] | [9] | [10]
inactive: all other assays above

C=CCON=C(C[C@H]1O[C@@H]2O[C@]3(C)CC[C@@H]4[C@H](C)CC[C@@H]([C@H]1C)[C@@]24OO3)[C@H]1O[C@@H]2O[C@]3(C)CC[C@H]4[C@H](C)CC[C@@H]([C@@H]1C)[C@@]24OO3
active: [1] 235 nM | [2] 148 nM | [3] 187 nM | [4] 526 nM | [5] 296 nM | [7] 264 nM

CC(=O)OCC1=C(C(=O)O)N2C(=O)[C@@H](N)[C@@H]2SC1
inactive: [1] | [2] | [3] | [7]

CC(=Cc1csc(C)n1)[C@@H]1C[C@H]2O[C@]2(C)CCC[C@H](C)[C@@H](O)[C@@H](C)C(=O)C(C)(C)[C@@H](O)CC(=O)O1
inactive: [1] | [2] | [3] | [4] | [6] | [10]

CC1=C(O)C(=O)C=C2C1=CC=C1[C@@]2(C)CC[C@@]2(C)[C@@H]3C[C@](C)(C(=O)O)CC[C@]3(C)CC[C@]12C
active: [1] 418 nM | [2] 372 nM | [3] 833 nM | [4] 662 nM | [5] 469 nM | [6] 833 nM | [7] 833 nM | [8] 743 nM

CC=C(C)C(=O)O[C@H]1C(C)=C2[C@@H]3OC(=O)[C@@](C)(O)[C@@]3(O)[C@@H](OC(=O)CCC)C[C@](C)(OC(C)=O)[C@@H]2[C@@H]1OC(=O)CCCCCCC
active: [1] 41.8 nM | [2] 332 nM | [3] 105 nM | [4] 18.7 nM | [5] 16.6 nM | [6] 29.6 nM | [7] 132 nM | [8] 16.6 nM

Clc1ccccc1C(c1ccccc1)(c1ccccc1)n1cccn1
active: [1] 16600 nM | [4] 469 nM | [5] 23500 nM | [7] 11800 nM
inactive: [2] | [3]

CCN(CC)C(=O)c1ccc(C2=CC3(CCNCC3)Oc3cccc(O)c32)cc1
inactive: [1] | [2] | [3] | [6] | [7]

C1=C2CCCN[C@H]2[C@@H]2C[C@H]1[C@@H]1CCCCN1C2
not listed: [9]
inactive: all other assays above

CC[C@@H]1[C@@H](C)O[C@@](O)([C@@H](C)[C@H](O)[C@H](C)[C@H]2OC(=O)C=CC=C[C@@H](C)[C@@H]([C@@H](C)[C@@H](O)[C@H](C)[C@@]3(O)C[C@H](O[C@H]4C[C@H](O)[C@H](O)[C@H](C)O4)[C@H](CC)[C@@H](C)O3)OC(=O)C=CC=C[C@@H]2C)C[C@H]1O[C@H]1C[C@H](O)[C@H](O)[C@H](C)O1
active: [1] 418 nM | [2] 935 nM | [3] 833 nM | [4] 469 nM | [5] 526 nM | [6] 590 nM | [7] 372 nM
